From PubChem BioAssay
Most compounds without a hit are left out; they make up all but 5% or so of the library.
USP8 inh = human USP8 deubiquitinase inhibition; inhibition, % at 20 µM; AID 1645853; 47,000 tested, 4.2% active; purified USP8, Ub-rhodamine cleavage fluorescence, 30 min
Target sequence (P40818 whole entry, looked up): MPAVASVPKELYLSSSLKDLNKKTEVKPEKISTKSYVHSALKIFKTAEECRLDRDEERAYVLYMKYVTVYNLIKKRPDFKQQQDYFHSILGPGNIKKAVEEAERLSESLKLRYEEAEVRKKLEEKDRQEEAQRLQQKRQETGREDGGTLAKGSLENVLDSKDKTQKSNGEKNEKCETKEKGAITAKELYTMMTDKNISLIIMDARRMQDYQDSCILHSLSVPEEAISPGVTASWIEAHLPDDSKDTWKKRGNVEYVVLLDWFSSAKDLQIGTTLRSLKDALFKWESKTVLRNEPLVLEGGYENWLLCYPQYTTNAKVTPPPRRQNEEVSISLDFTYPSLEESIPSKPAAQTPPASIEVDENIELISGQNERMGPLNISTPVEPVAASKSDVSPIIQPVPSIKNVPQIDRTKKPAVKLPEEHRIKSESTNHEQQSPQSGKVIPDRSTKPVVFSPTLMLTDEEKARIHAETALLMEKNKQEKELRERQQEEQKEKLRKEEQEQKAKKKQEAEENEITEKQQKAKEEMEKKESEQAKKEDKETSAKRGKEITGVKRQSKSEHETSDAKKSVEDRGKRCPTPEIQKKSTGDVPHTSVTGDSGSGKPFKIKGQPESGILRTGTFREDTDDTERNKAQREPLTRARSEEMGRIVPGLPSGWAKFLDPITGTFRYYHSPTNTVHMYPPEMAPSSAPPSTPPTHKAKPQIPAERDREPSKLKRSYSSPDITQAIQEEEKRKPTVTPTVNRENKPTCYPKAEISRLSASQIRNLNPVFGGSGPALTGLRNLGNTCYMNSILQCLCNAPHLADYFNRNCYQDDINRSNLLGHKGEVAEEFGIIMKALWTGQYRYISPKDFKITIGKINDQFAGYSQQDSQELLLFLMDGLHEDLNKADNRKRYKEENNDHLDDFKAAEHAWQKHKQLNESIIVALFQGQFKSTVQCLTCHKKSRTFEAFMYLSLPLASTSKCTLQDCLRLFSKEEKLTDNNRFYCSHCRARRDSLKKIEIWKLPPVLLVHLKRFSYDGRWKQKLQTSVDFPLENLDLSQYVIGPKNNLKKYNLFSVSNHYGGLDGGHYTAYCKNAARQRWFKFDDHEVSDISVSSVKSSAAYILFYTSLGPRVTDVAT
USP7 inh = human USP7 deubiquitinase inhibition; Q93009; 47,000 tested, 0.3% active; inhibition, % at 20 µM; purified USP7, Ub-rhodamine cleavage fluorescence
USP10 block = inhibitors of human USP10 deubiquitinase; inhibition, % at 20 µM; Q14694; 47,000 tested, 1.1% active; purified USP10, Ub-rhodamine fluorescence, 60 min; AID 1645856
UCHL1 inh = blocks human UCHL1 ubiquitin-rhodamine cleavage; P09936; purified UCHL1, Ub-rhodamine cleavage fluorescence; inhibition, % at 20 µM; 47,000 tested, 0.2% active
Of the large screens only hits and unclear results are named; the others gave an inactive call. Rule as the data show it: active = inhibition above about 30%; inactive = the rest.

COc1ccc(NC(=O)C2[C@@H]3C(=O)N(C4CCCCC4)C(=O)[C@@H]3[C@H]3c4ccccc4C=CN23)cc1 (stereo partly specified)	USP8 inh 78
CCCCCC1OC(=O)c2c(C)cccc2Oc2ccc(O)c(C=O)c2/C=C/C1O (stereo unspecified)	USP10 block 31, UCHL1 inh 41
CCOc1ccc(NC(=O)c2ccc(N3C(=O)[C@@H]4Cc5ccccc5CN4C3=O)cc2)cc1	none
CCOc1ccc2cc3c(nc2c1)OC(=O)N(Cc1ccc(OC)cc1)C3	USP8 inh 77
Cc1ccc(N2CC(c3nc4ccccc4n3CCCCOc3ccccc3)CC2=O)cc1 (stereo unspecified)	none
CCOc1ccccc1C1CC(=O)Nc2ccc3ccccc3c21 (stereo unspecified)	UCHL1 inh 89
O=C(COc1ccc2c(c1)OCO2)Nc1ccc2c(c1)CCC2	USP8 inh 31
CN(C)c1nc(C2CCN(C(=O)c3cc(S(=O)(=O)N(C)C)ccc3F)C2)cc(=O)[nH]1 (stereo unspecified)	none
Cc1cccc(OCCn2c(CCNC(=O)C3CCCCC3)nc3ccccc32)c1	USP8 inh 48, USP10 block 32
Cc1cccc(S(=O)(=O)Nc2ccc3c(c2)N(C)C(=O)C(C)(C)CO3)c1	none
Cc1cccc(CNC(=O)c2ccc(-c3nnc(-c4cccc(C)c4)o3)cc2)c1	none
O=C(CSc1ccc(-c2ccncc2)nn1)NCc1ccc2c(c1)OCO2	none
N#Cc1nc(/C=C/c2ccccc2)oc1N1CCN(C(=O)c2cccs2)CC1	none
CCN1C(=O)CCc2cc(NC(=O)Cc3c(F)cccc3Cl)ccc21	none
O=C(O)c1ccccc1Cc1nc2scc(-c3ccccc3)c2c(=O)[nH]1	USP8 inh 31
COc1cccc(NC(=O)C2C3C=CC4(O3)C2C(=O)N(CCc2ccc(Cl)cc2)C4C(=O)NC2CCCCC2)c1 (stereo unspecified)	USP8 inh 50, USP10 block 35
COc1cc2c(cc1OC)-c1cc(NCc3cc(OC)c(OC)c(OC)c3)nc(=O)n1CC2	none
Cc1ccc(CNC(=O)CCc2nnc3c(=O)n(-c4ccc(C)c(C)c4)ccn23)cc1	USP8 inh 41.5
Cc1ccccc1NC(=O)Cn1c(=O)n(-c2ccc(CC(=O)NCCc3ccccc3)cc2)c(=O)c2sccc21	USP8 inh 84, USP7 inh 32, USP10 block 51
Cc1ccc(S(=O)(=O)N[C@H](C(=O)N2CCC(C(=O)N[C@H](Cc3ccccc3)C(=O)O)CC2)C(C)C)cc1	none
Cc1cccc(-c2noc(-c3c(O)c4cnn(Cc5ccccc5)c4[nH]c3=O)n2)c1	none
COc1ccc(-c2cc(-c3nnc(COC(=O)c4cccc([N+](=O)[O-])c4C)o3)c3ccccc3n2)cc1OC	USP8 inh 68
O=C(Nc1ccccc1F)c1nc(-c2cn(-c3ccc(F)cc3)nn2)no1	USP8 inh 90
Cc1ccc(Nc2nc3c(S(=O)(=O)c4ccc(C)c(C)c4)nnn3c3ccccc23)cc1C	USP8 inh 52.9
COc1ccc(CCNC(=O)Cn2c(=O)c3sccc3n(Cc3cccc([N+](=O)[O-])c3)c2=O)cc1OC	USP10 block 32
O=C(CC1CCCCC1)Nc1cc(F)c2nc(N3CCOCC3)ccc2c1	USP8 inh 65.1
CCn1nc(C)c(CCNS(=O)(=O)c2ccc(F)c(Cl)c2)c1C	none
O=C(c1cnc2ccc(Cl)cc2c1S(=O)(=O)c1ccccc1)N1CCCCC1	none
COc1ccc(CCN2COc3c(cc(Cl)c4cccnc34)C2)cc1OC	USP8 inh 97, UCHL1 inh 31
CS(=O)(=O)c1ccc(-c2nnc(NC(=O)c3ccco3)o2)cc1	none
Cc1ccc2c(c1)C(=O)c1c(O)cccc1C2=O	none
COc1ccc(NC(=O)C2[C@@H]3C(=O)N(c4ccc5c(c4)OCO5)C(=O)[C@@H]3[C@H]3c4ccccc4C=CN23)cc1 (stereo partly specified)	USP8 inh 55
CCn1c(=O)c(C(=O)NCc2ccc(C)c(C)c2)nc2cccnc21	none
CC(C)c1noc(CN2CCC(C3CCCCCN3C(=O)Nc3ccccc3)CC2)n1 (stereo unspecified)	none
O=C(COc1cccnc1)N1CCCCC1Cn1cccn1 (stereo unspecified)	none
CNc1nc(C2CCN(C(=O)C3(c4cccc(C)c4)CCOCC3)C2)nc2c1CN(C)CC2 (stereo unspecified)	none
Cc1cccc(NC(=O)Cn2c(=O)n(-c3cc(C)cc(C)c3)c(=O)c3sccc32)c1	none
NS(=O)(=O)c1ccc(CCNC(=O)COC(=O)c2cc(-c3ccc(Cl)cc3)nc3ccccc23)cc1	USP8 inh 66
CCOC(=O)CNC(=O)CSc1nnc(-c2c[nH]c3ccccc23)n1-c1cc(OC)ccc1OC	none
Cc1ccc2nc(NCC(C)c3ccccc3)c3nncn3c2c1 (stereo unspecified)	none
O=c1ccc(-c2noc(-c3n[nH]c4ccccc34)n2)c[nH]1	USP8 inh 56
CC1CCCCN1C(=O)CN1CCC2(CC1)CN(S(C)(=O)=O)Cc1ccccc1O2 (stereo unspecified)	none
Cc1cc(N2CCN(C)CC2)n2nc(CN3CCCCC3C)nc2n1 (stereo unspecified)	none
CNc1nc2c(c(=O)n1-c1ccccc1)CN(C(=O)N(C)C)CC2	none
N=C1/C(=C/c2cn(Cc3ccccc3F)c3ccccc23)C(=O)N=C2SC(C(F)(F)F)=NN12	USP8 inh 48, USP7 inh 41, USP10 block 51
N#Cc1cccc(NC(=O)Nc2cccn(Cc3ccc(F)cc3)c2=O)c1	USP8 inh 91
CCOc1ccccc1CNC(=O)C1c2ccccc2C(=O)N(CC(C)C)C1c1cccs1 (stereo unspecified)	none
O=C(NCc1cccc(F)c1)c1ccc2c(c1)NC(=O)C1CCCN21 (stereo unspecified)	USP8 inh 67
O=C(c1ccco1)C1C2C(=O)N(c3cccc(C(F)(F)F)c3)C(=O)C2C2c3ccccc3C=CN12 (stereo unspecified)	none
CCc1ccc(OCCn2c(CCNC(=O)C3CCCCC3)nc3ccccc32)cc1	USP8 inh 69
CCn1nnc2cc(C(=O)NCc3ccc4c(c3)OCO4)ccc21	none
Cc1oc(-c2ccc(Cl)cc2)cc1C(=O)Nc1ccccc1	none
Fc1cccc(-n2cc(-c3noc(-c4ccc[nH]4)n3)nn2)c1	USP8 inh 35
CN1[C@@H](CCC(=O)N2CCC(O)CC2)CNC(=O)[C@@H]2[C@H]1CCN2Cc1ccc(C(F)(F)F)cc1	USP8 inh 32
COc1ccc(CNC(=O)CCCc2nnc3c(=O)n(-c4cc(C)cc(C)c4)ccn23)cc1	USP8 inh 77.8, USP10 block 35.3
COc1cc(NC(=O)COC(=O)Cn2cnc3ccccc32)cc(OC)c1	none
CCCc1cc(=O)n2[nH]c(COc3ccccc3)c(-c3ccccc3)c2n1	USP10 block 55
O=S(=O)(c1ccccc1Cl)N1CCN(c2ccc3nnc(-c4ccco4)n3n2)CC1	USP8 inh 49.7, USP7 inh 34.2, USP10 block 39.2, UCHL1 inh 39.6
CN(c1ccc(Oc2ccc(C(F)(F)F)cn2)cc1)S(=O)(=O)c1ccccc1	USP8 inh 73
